AmpC inh detg – blocks E. coli AmpC beta-lactamase in detergent assay | P00811 | AmpC hydrolysis of nitrocefin, absorbance 480 nm, 0.01% Triton | Potency, µM (highest dose often 114 µM), without a hit: top-dose activity change, negative = inhibition, hits mostly inhibitors | actives 0.041% (n = 370,000) | AID 485294;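 note: potency is the fitted concentration of half-maximal effect; 0% = no-compound wells and -100% = no-enzyme wells; nearly all actives have a fitted effect of over 25% in size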
Target sequence (P00811 whole entry, looked up): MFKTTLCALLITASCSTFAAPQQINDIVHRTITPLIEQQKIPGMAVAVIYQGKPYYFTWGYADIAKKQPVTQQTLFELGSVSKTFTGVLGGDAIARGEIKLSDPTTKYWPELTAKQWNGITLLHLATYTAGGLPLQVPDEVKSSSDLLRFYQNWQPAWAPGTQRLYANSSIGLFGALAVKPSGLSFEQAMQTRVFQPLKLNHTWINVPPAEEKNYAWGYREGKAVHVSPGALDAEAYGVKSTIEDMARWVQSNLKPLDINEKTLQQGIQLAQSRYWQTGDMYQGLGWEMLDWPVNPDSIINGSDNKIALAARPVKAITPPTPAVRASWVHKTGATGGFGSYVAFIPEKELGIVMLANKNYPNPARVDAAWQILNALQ
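AmpC (5.3 nM in the dispensed reagent) in 20 mM phosphate pH 7.0 with 0.01% (detergent screen) or 0.0001% Triton X-100 was preincubated with compounds for 15 min at room temperature. Nitrocefin was then added from an 800 uM solution, and hydrolysis was followed at 480 nm.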
HCMV inh – blocks human cytomegalovirus replication. HFF cells, HCMV-luciferase reporter, 72 h; stronger effect = lower value. activity change, negative = inhibition, % at 57.5 µM. actives 4.5% (n = 410,000); in the data active = activity change below about -60%; inconclusive = no clear call, values can overlap the other calls; inactive = above about -39%
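Screen run at 2 compound doses on HFFs infected with reporter HCMV, MOI 1 PFU/cell. Luciferase activity from cell lysates at 72 h post infection gave inhibition relative to buffer-only and Salinomycin wells.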
FMDV antiviral – blocks foot and mouth disease virus | actives 1.2% (n = 410,000) | Potency, µM (titrated, usually from 57.9 µM), for the others: top-dose activity change, negative = inhibition, actives largely listed as inhibitors | FMDV antiviral cell-based qHTS; calls by dose curve; tested in HEK293T cells; note: read-out not given here; potency is the fitted concentration of half-maximal effect; nearly all actives have a fitted effect of over 45% in size
AmpC no deterg – blocks E. coli AmpC beta-lactamase in detergent-free assay. AID 485341. actives 0.52% (n = 330,000). P00811. AmpC nitrocefin hydrolysis, absorbance 480 nm, 0.0001% Triton. Potency, µM (doses to about 57.1 µM), for the others: at the top dose activity change, negative = inhibition, most hits filed as inhibitors;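 note: potency is the fitted concentration of half-maximal effect; plate controls were no compound for no effect and no enzyme for full effect; nearly all actives have a fitted effect of over 20% in size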
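20 mM phosphate pH 7.0 + 0.01% (detergent screen) or 0.0001% Triton X-100; 5.3 nM AmpC reagent; cpd preinc 15 min RT; nitrocefin (800 uM stock) to start; A480 q20 s × 4 min; Activity was normalised to no-enzyme and no-compound control wells.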
HCV inh – inhibitors of hepatitis C virus infection; Huh7.5.1 HCVcc-Cre infection, luciferase reporter, 44 h; Potency, µM (series often up to 41.8 µM), inactives show at the top dose activity change, negative = inhibition, usual class: inhibitors; actives 3.4% (n = 340,000); AID 651820; note: potency is the fitted concentration of half-maximal effect
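Compounds are dispensed onto cells plated 4 h earlier at 1,000 per well, with HCVcc-Cre virus (about 0.5 moi) added next. Following 44 h of culture, luminescent signal is measured for 15 sec after 15 min with substrate at room temperature.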
Numbers without * were called inactive; ? = inconclusive; · = not tested or not shown; [ ] = dose if it differs, or a comment. A selection: hits, their analogues and other compounds. The true share with any hit is near 7.3%. Unless noted, calls come from the whole dose curve; as a rule, active = well fitted curve in the direction sought with a large enough effect; inconclusive = small, poorly fitted or top-dose-only effect, or another doubt; inactive = no such curve, though single readings can be large; an effect the other way counts as inactive or inconclusive. Unless noted, % is set by controls: 0 for no effect and ±100 for the full control effect.

SMILES	AmpC inh detg	HCMV inh	FMDV antiviral	AmpC no deterg	HCV inh
COc1ccc(CN2C(=O)C(n3cccc3)c3ccccc32)cc1 (stereo unspecified)	·	3	·	·	·
COc1ccccc1C(=O)Nc1ccc(C(=O)N2CCCCC2)cc1	-9%	22	24%	45%	16%
Cn1ccc2cc(-c3ccc4ncnc(NCc5cccnc5)c4c3)ccc21	?	·	·	3%	·
OC(c1ccc2c(c1)CN(Cc1ccc3nsnc3c1)CCO2)C1CCCCC1 (stereo unspecified)	·	·	-10%	·	·
COc1ccc(CCN2CCCC(CN(C)Cc3cccc(OC)c3)C2)cc1 (stereo unspecified)	-18%	-18	-8%	52%	7.9µM*
CCc1ccc(-c2nc(SCC(=O)N(CC)C3CCS(=O)(=O)C3)n[nH]2)cc1 (stereo unspecified)	0%	68	19%	-6%	2%
Cc1ccc(S(=O)(=O)N(CC(=O)Nc2ccccc2-c2ccccc2)c2ccc(C)cc2C)cc1	?	?	-19%	-26%	?
O=C(Nc1cc(Cl)cc(Cl)c1)c1ccc(F)c(S(=O)(=O)NC2CCCC2)c1	11%	-6	-9%	·	·
COc1cc(C2C(C#N)=C(N)N(N(C)C)C3=C2C(=O)CC(C)(C)C3)cc(OC)c1OC (stereo unspecified)	-2%	-82*	-8%	0%	5%
Cc1c(C)c(C)c(S(=O)(=O)NCCC(=O)N2CCN(Cc3ccc(C#N)cc3)CC2)c(C)c1C	-5%	-27	-14%	174%	13µM*
CCCN1CCC(=NNc2ccc(S(=O)(=O)N3CCOCC3)cc2[N+](=O)[O-])CC1	-15%	-73*	-7%	-6%	?
COc1ccc(-c2sc3ccccc3c2C#CCO)cc1	-7%	?	-23%	-29%	28µM*
COc1ccc2[nH]c(=O)c(CN(CC3CCCO3)C(=S)Nc3ccccc3)cc2c1 (stereo unspecified)	-4%	-25	-17%	-4%	?
NC(=O)C1CCN(c2ncccc2[N+](=O)[O-])CC1	-4%	16	-8%	-14%	?
CCOc1cc(CNc2ccc(N(C)C)cc2)cc(Br)c1OCC(=O)NC(C)(C)C	3%	-18	14µM*	?	11µM*
CC(=O)Nc1ccc(S(=O)(=O)N2CCN(c3nc(NC4CCCC4)c4ccccc4n3)CC2)cc1	0%	-37	?	121%	7.9µM*
Cc1csc(-c2cc(C(=O)NCc3ccc(F)cc3)n[nH]2)c1	·	-64*	12%	·	·
Cc1ccc2nc(SCC(=O)NCc3ccc(F)cc3)[nH]c2c1	1%	-65*	-27%	-8%	-4%
COc1ccccc1/C=N/NC(=O)CSc1cc(C)nc2ccccc12	-2%	-82*	-27%	8%	-28%
Cn1c(SCC(=O)N2CCCc3ccccc32)nnc1-c1c[nH]c2ccccc12	0%	-12	-16%	-33%	-6%
COc1cc2c(cc1OC)-c1c3c(cc4c1[C@@H](C2)N(C)CC4)OCO3	?	-76*	?	-7%	?
O=C(CSC1=NCCS1)NC(NC(=O)CSC1=NCCS1)c1ccccc1	2%	?	-11%	-26%	-2%
O=C(NCC1CCCCN1)c1cc(OCC(F)(F)F)ccc1OCC(F)(F)F (stereo unspecified)	-13%	0	0%	-4%	10µM*
O=C(/C=C/c1ccc2c(c1)OCO2)Nc1nncs1	7%	77	58%	1%	0%
O=C1CN(C(=O)COc2ccc(Cl)cc2Cl)c2ccccc2N1	-3%	-8	4%	-27%	?
SMILES	AmpC inh detg	HCMV inh	FMDV antiviral	AmpC no deterg	HCV inh
CC(=O)c1c(C)[nH]c(C(=O)NNC(=O)c2ccc(C)cc2)c1C	·	36	-14%	-20%	?
COc1ccc(C(=O)NNC(=O)C(NC(=O)c2ccccc2NC(=O)c2ccco2)C(C)C)cc1 (stereo unspecified)	?	-38	-17%	0%	4%
CCOC(=O)c1cnc(N)nc1C(F)(F)F	7%	70	14%	-13%	18%
O=S(=O)(Nc1ccc2c(c1)OCCO2)c1cccs1	?	-77*	·	-12%	4%
CCc1nc2ccc(C(=O)Nc3ccc(NC(C)=O)cc3)cn2c1N(C)CCC(C)C	·	21	-28%	·	·
Cc1cccc(NC(=O)Nc2cccs2)c1C	21%	-14	30%	·	·
COC(=O)c1ccc2c(c1)C(C)(C)C(/C=C/c1ccc(OC)c(OC)c1OC)=[N+]2C	?	-105*	16µM*	31%	10µM*
CCCn1c(N2CCN(Cc3ccc(Cl)cc3)CC2)nc2ccccc21	3%	-14	-28%	96%	13µM*
O=C(O)c1cc(NCc2cc(O)ccc2O)ccc1O	·	·	-6%	·	·
CCOc1ccc(C(=O)CCC(=O)NCC(=O)Nc2ccc(F)c(F)c2F)cc1	·	26	-13%	·	·
COc1ccc(CNC(=O)c2cc(C3CC3)nc3c2cnn3C(C)C)cc1OC	-10%	-30	?	93%	?
FC(F)Sc1ccc(-n2cc(-c3ccccc3)[n+]3c2CCC3)cc1	10%	-40	?	-13%	?
COc1cc2c(cc1OC)C(c1cc(OC)c(OC)c(OC)c1)C1(O)C(=O)OCC1(O)C2 (stereo unspecified)	·	4	6%	·	2%
O=C(N/N=C/c1ccc([N+](=O)[O-])s1)c1ccncc1	-3%	·	-30%	-14%	?
O=C(COc1ccc(Br)cc1)Nc1ccc(NC(=O)c2ccccc2)cc1	?	-68*	40%	-15%	·
CCCCCCCCn1c2c(c(=N)c3ccccc31)CCC2	-6%	-97*	2.5µM*	-10%	2.8µM*
CCn1ncc(C2=NOC(C(=O)Nc3cnn(C45CC6CC(CC(C6)C4)C5)c3)C2)c1C (stereo unspecified)	?	-83*	?	119%	-23%
Cc1cc(C(=O)COC(=O)c2ccco2)c(C)n1Cc1ccco1	3%	3	8.9µM*	-36%	8%
Cc1ccccc1N(Cc1cc(=O)[nH]c2ccccc12)C(=O)CCl	1%	-101*	·	-13%	·
Cc1cc(C(=O)C(=O)Nc2nncs2)c(C)n1-c1ccc(Cl)cc1	27%	16	24%	·	·
CCN(C(=O)c1cc(S(=O)(=O)N2CCOCC2)cn1C)c1cccc(C)c1	-16%	?	-7%	-5%	18%
CN1CCN(C2=Cc3ccccc3Sc3cc(F)c(Cl)cc32)CC1	?	0	?	142%	13µM*
O=C(NNC(=O)c1ccccc1Br)c1ccncc1	?	-65*	9%	0%	3%
Cc1ccc(C)c(S(=O)(=O)N2CCCOC2CNC(=O)C(=O)NCCN2CCOCC2)c1 (stereo unspecified)	2%	-4	-4%	86%	-2%
CCCn1c(SCC(=O)NC2CCC(C)CC2)n[nH]c1=O (stereo unspecified)	2%	-6	-11%	-10%	1%
Cc1ccc2c(c1)N(C(=O)CCC(=O)N1CCN(c3ccccn3)CC1)CC(C)O2 (stereo unspecified)	2%	-71*	-8%	93%	-10%
Cc1ccc(CN2c3ccccc3-c3nc(SCC(=O)NCCc4ccccc4)ncc3S2(=O)=O)cc1	2%	6	-10%	·	·

From PubChem BioAssay
